Screens deposited in PubChem BioAssay by Broad Institute.
CD40 NFkB inh: CD40 pathway inhibition in BL2 cells; inhibition, % at 10 µM; BL2 NF-kB luciferase reporter, CD40L-induced, 4 h; actives 0.94% (n = 83,000);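 active = mean inhibition of at least 50% with a set share of replicates also reaching that level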
Numbers stand for hits; - = inactive; ! = not active in a repeat; [ ] = dose if it differs, or a comment. This is one part of a sample in which hits are shown more often than they occur.

SMILES	CD40 NFkB inh
CN1C(=O)c2cc(NC(=O)c3ccc(F)c(F)c3)ccc2OC[C@H]2O[C@@H](CC(=O)Nc3ccc4c(c3)COC4)CC[C@@H]21	-
Cc1ccccc1-c1ccc(C2[C@@H]3CN(C(=O)Nc4ccc(F)cc4)C[C@H]2N3)cc1 (some centres not stated)	-
CN(C)C(=O)c1cccc(-c2ccc3c(c2)[C@H]2[C@H](CCN2C(=O)c2ccc4c(c2)OCO4)[C@@H](CO)N3)c1	-
COc1ccc2c3c([nH]c2c1)[C@H](CO)N(C(=O)Nc1cccc(F)c1)CC31CCN(S(=O)(=O)c2cccc(C)c2)CC1	80[25 µM]
O=C(Nc1ccc(C(F)(F)F)cc1)Nc1ccc2c(c1)[C@H]1C[C@H](CC(=O)N3CCc4ccccc4C3)O[C@@H](CO)[C@H]1O2	-
CN(C)C(=O)[C@@H]1[C@@H](CO)[C@@H]2Cn3c(ccc(-c4ccccc4)c3=O)[C@H]1N2Cc1ccccn1	-
O=C1CC(c2cccs2)Sc2nc3ccccc3n21 (configuration not stated)	-
CC(=O)N(C)C[C@@H]1Oc2ncccc2C(=O)N(C)C[C@H]1C	-
Cn1cnc(S(=O)(=O)N2CC[C@@H]3[C@@H](CO)Nc4ccc(-c5ccccc5F)cc4[C@@H]32)c1	-
COC(=O)C1CC(=O)N(Cc2ccccc2)C1 (configuration not stated)	-
O=C(CC(F)(F)F)N1C[C@@H]2[C@H](c3ccccc31)[C@@H](CO)N2C(=O)CN1CCOCC1	-
O=C(NC(=S)/C(=C1\CCCCCN1)[N+](=O)[O-])c1ccccc1	72
[O-]C(=C(C(=S)Nc1cccc2ccccc12)[n+]1ccccc1)c1ccc2c(c1)OCCO2	55
COc1ccccc1N1CCN(c2ccc(S(=O)(=O)N3CCN(C)CC3)cn2)CC1	-
COc1ccccc1S(=O)(=O)N[C@H]1CC[C@@H](CCNC(=O)C2CCCC2)O[C@H]1CO	-
C=CC(=O)N1C/C(=C/c2ccc(F)cc2)C(=O)/C(=C\c2ccc(F)cc2)C1	68
c1ccc2c(N3CCCC3)nc(-c3ccncc3)nc2c1	-
C[C@@H]1CN([C@H](C)CO)C(=O)c2c(c3ccccc3n2C)-c2ccccc2CO[C@H]1CN(C)C(=O)C1CC1	-
N#Cc1cccc(-c2ccc(C3[C@H]4CNC[C@@H]3N4Cc3cc(F)ccc3F)cc2)c1 (some centres not stated)	-
COc1ccc2c3c([nH]c2c1)[C@@H](CO)N(C(=O)Nc1ccc(F)cc1)CC31CN(Cc2cc(F)ccc2F)C1	-
C[C@H]1CN(C)C(=O)c2cccc(NS(C)(=O)=O)c2O[C@H]1CN(C)C	-
C[C@@H]1CN([C@@H](C)CO)C(=O)c2c(c3ccccc3n2C)-c2ccccc2CO[C@H]1CN(C)C(=O)Nc1cccc(Cl)c1Cl	-
CC(C)NC(=O)N(C)C[C@@H]1Oc2c(NS(C)(=O)=O)cccc2C(=O)N(C)C[C@@H]1C	-
C[C@H](CO)N1C[C@H](C)[C@H](CN(C)Cc2cccc3c2OCCCO3)OCc2ccccc2-c2c(n(C)c3ccccc23)C1=O	-
C[C@@H]1CCCCO[C@H](CN(C)Cc2ccc(C(F)(F)F)cc2)[C@H](C)CN([C@@H](C)CO)C(=O)c2cc(NC(=O)Nc3cccc4ccccc34)ccc2O1	-
SMILES	CD40 NFkB inh
C[C@@H]1CN([C@H](C)CO)C(=O)c2cc(NC(=O)Nc3cccc4ccccc34)ccc2O[C@@H](C)CCCCO[C@H]1CN(C)Cc1ccc(C(F)(F)F)cc1	49[25 µM]
O=C1C[C@H](c2ccccc2)C(=O)N[C@@H](c2ccccc2)C/C=C\C[C@@H](c2ccccc2)N1	60[25 µM]
COc1cccc(-c2ccc([C@@H]3[C@@H](C#N)N(C(=O)c4ccccn4)[C@@H]3CO)cc2)c1	-
CC(=O)N(C)c1ccc(NS(=O)(=O)Cc2ccccc2)cc1	-
CCC(=O)N1CC[C@H]2[C@@H]1c1cc(-c3ccc(F)cc3)ccc1N(C)[C@H]2CO	-
COc1cccc(NC(=O)N2CC(=O)N3[C@H](CO)[C@H](c4ccc(C#CCC5CCCC5)cc4)[C@H]3C2)c1	-
COc1ccc([C@@H]2C/C=C\C[C@@H](c3cccc(Cl)c3)NC(=O)[C@@H](c3ccccc3)CC(=O)N2)c(OC)c1	-
CCCN(CCC)CC1CCCCN1CCNC(=O)N1c2ccccc2C(=O)Nc2cccnc21 (configuration not stated)	-
Oc1ccc2ccccc2c1CNc1ccccc1	-
O=C(C1CCOCC1)N1CC(=O)N2[C@H](CO)[C@H](c3ccc(C#CC4CCCC4)cc3)[C@@H]2C1	-
O=C(COC(=O)c1ccccc1[N+](=O)[O-])c1ccc(C2CCCCC2)cc1	91
CC(C)NC(=O)Nc1cccc2c1O[C@@H](CN(C)C(=O)NC(C)C)[C@H](C)CN(C)C2=O	-
C[C@H]1CN(C)C(=O)c2cc([N+](=O)[O-])ccc2O[C@@H]1CN(C)C(=O)OC(C)(C)C	-
COc1ccc(/C=C\c2nc(=O)c3ccccc3o2)cc1	46
CN(C)C(=O)c1cccc(-c2ccc3c(c2)[C@H]2[C@H](CCN2C(=O)c2ccccc2)[C@@H](CO)N3C)c1	-
N#CC(Cc1ccc(O)cc1)c1ccc(O)cc1 (configuration not stated)	-
O=[N+]([O-])c1ccc2ncnc(Nc3ccc4c(c3)OCCO4)c2c1	36
Cc1ccccc1-c1ccc(C2[C@@H]3CN(C(=O)Nc4cccc(F)c4)C[C@H]2N3)cc1 (some centres not stated)	62[25 µM]
c1ccc2c(-c3nc4ccccc4[nH]3)cccc2c1	-
CN(C)C(=O)[C@@H]1[C@@H](CO)[C@@H]2Cn3c(ccc(C4=CCCC4)c3=O)[C@H]1N2CCC(F)(F)F	-
CCSc1nc2ccc(C)cc2cc1C#N	-
C[C@H]1CN(C)C(=O)Cc2cc(NS(C)(=O)=O)ccc2O[C@H]1CN(C)C	-
C[C@@H]1CN(C)C(=O)Cc2cc(N(C)C)ccc2O[C@H]1CN(C)S(C)(=O)=O	-
O=C(O)c1cc2ccccc2c2c1C(=O)c1ccccc1-2	-
C[C@H](CO)N1C[C@H](C)[C@H](CN(C)C(=O)c2cc(Cl)cc(Cl)c2)OCc2ccccc2-c2c(n(C)c3ccccc23)C1=O	-
SMILES	CD40 NFkB inh
O=C(N[C@H]1CC[C@H](CCn2cc(C3CCCC3)nn2)O[C@H]1CO)c1cccnc1	-
COc1ccc(OC)c(-c2oc3ccccc3c(=O)c2O)c1	-
C[C@@H]1CN([C@@H](C)CO)C(=O)c2c(c3ccccc3n2C)-c2ccccc2CO[C@@H]1CN(C)Cc1ccc(O)cc1	-
COC(=O)c1ccccc1NC(=O)COC(=O)/C=C/c1cccs1	-
COc1ccc2c3c(n(C)c2c1)[C@H](CO)N(C(=O)Nc1ccc(F)cc1)CC31CCN(S(=O)(=O)c2cccc(C)c2)CC1	-
C[C@H](CO)N1C[C@H](C)[C@H](CN(C)CC2CCCCC2)OCCCC[C@H](C)Oc2ccc(NC(=O)Nc3ccc(C(F)(F)F)cc3)cc2C1=O	76.1[25 µM]
COc1ccc(-c2onc(C)c2-c2ccc(C(=O)OC(C)C)o2)c(O)c1	33.5
CCN1CCN(C(=O)CN(C)S(=O)(=O)c2ccc(Cl)cc2)CC1	-
O=C(Nc1cccc2cccnc12)c1ccc2c(c1)OCCO2	-
C[C@H](CO)N1C[C@H](C)[C@@H](CN(C)C(=O)Nc2cccc(Cl)c2Cl)OCc2ccccc2-c2c(n(C)c3ccccc23)C1=O	-
